In PubChem BioAssay (NCATS):
Inconclusive results are not listed. Activity calls are given as the source filed them. Calls follow the shape of the dose curve; as a rule, active = well fitted inhibition curve with a large enough effect; inconclusive = small, poorly fitted or top-dose-only effect; inactive = flat fitted curve, though single readings scatter. Peptide text beside a SMILES is read from it.

biological target: Ubiquitin carboxyl-terminal hydrolase 1 (Homo sapiens) (UniProt O94782); test: Inhibitors of USP1/UAF1: Pilot qHTS (AID 504865); conditions: purified USP1/UAF1, Ub-rhodamine cleavage fluorescence; series mostly up to 114 µM; activity change, negative = inhibition: at the top concentration; also: nearly all actives have a fitted effect of over 35% in size; also: potency is read from the fitted curve at half-maximal effect;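 as to activity change, negative = inhibition: rhodamine fluorescence freed from ubiquitin-rhodamine substrate followed over time; top concentration of the series differs between compounds; % is scaled to controls: 0 for no effect and ±100 for the full control effect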
How it was run: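 Kinetic fluorescence assay: 1nM USP1/UAF1, 15 min compound preincubation, then 150nM Ub-Rho; 480/540 nm.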

Ubiquitin carboxyl-terminal hydrolase 1 (Homo sapiens), sequence (O94782 whole entry, looked up): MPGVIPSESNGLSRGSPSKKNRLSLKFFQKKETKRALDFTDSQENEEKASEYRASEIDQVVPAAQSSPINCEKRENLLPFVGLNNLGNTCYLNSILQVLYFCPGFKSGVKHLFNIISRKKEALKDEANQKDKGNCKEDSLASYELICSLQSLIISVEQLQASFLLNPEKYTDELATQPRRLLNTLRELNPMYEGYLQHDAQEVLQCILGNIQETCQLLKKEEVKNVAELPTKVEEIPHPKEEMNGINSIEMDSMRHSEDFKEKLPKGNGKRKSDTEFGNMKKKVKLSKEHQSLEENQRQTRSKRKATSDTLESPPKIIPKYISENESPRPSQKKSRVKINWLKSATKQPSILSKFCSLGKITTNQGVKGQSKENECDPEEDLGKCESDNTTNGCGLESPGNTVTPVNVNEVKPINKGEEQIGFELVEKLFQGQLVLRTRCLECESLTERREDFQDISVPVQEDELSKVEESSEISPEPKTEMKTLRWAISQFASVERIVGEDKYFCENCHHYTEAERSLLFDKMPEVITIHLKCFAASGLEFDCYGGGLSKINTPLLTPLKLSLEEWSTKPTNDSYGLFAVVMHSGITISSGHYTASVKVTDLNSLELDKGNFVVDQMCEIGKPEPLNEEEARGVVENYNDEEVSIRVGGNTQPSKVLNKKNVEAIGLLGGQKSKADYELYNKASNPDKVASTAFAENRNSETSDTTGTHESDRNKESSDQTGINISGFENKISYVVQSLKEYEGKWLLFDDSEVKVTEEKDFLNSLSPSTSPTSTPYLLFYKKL

Row | Structure (SMILES) | activity change, negative = inhibition | Potency
1 | CC1=C(CCC(=O)O)c2cc3nc(cc4[nH]c(cc5[nH]c(cc1n2)c(C)c5C(C)O)c(C)c4C(C)O)C(C)=C3CCC(=O)O (stereo unspecified) | -9.82% (inactive) | 
2 | C[C@]1(c2ccccc2)OC(C(=O)O)=CC1=O | -8.42% (inactive) | 
3 | OCC1OC([S-])[C@H](O)C(O)C1O.[Au+] (stereo partly specified) | 28.9% (inactive) | 
4 | COC(=O)N/N=C/C1=C[N+](=O)c2ccccc2[N+]1=O | 1.35% (inactive) | 
5 | CN1CC(=O)N=C1N | 3.43% (inactive) | 
6 | CC(=O)N[C@@H]1C(O)OC(CO)C(O)C1O (stereo partly specified) | 1.06% (inactive) | 
7 | CCC(CCC(C)C1CCC2C3CC=C4CC(O)CC[C@@]4(C)C3CC[C@@]12C)C(C)C (stereo partly specified) | 0.763% (inactive) | 
8 | O=C1OC(CO)C(O)C(O)C1O (stereo unspecified) | -3.66% (inactive) | 
9 | COc1ccc(CC(N)C(=O)NC2C(CO)OC(n3cnc4c(N(C)C)ncnc43)C2O)cc1 (stereo unspecified) | -5.5% (inactive) | 
10 | CCCC(=O)O[C@]1(C(=O)CO)CCC2[C@@H]3CCC4=CC(=O)CC[C@]4(C)C3C(O)C[C@]21C (stereo partly specified) | -12.2% (inactive) | 
11 | COC(=O)C(Cc1ccccc1)NC(=O)C(N)CC(=O)O (stereo not drawn) (H-Asp-Phe-OMe; configuration not given here) | -11% (inactive) | 
12 | CC[C@@]12CCCN3CCc4c(n(c5ccccc45)[C@](O)(C(=O)OC)C1)C32 (stereo partly specified) | -7.77% (inactive) | 
13 | CC1CCC(C(C)C)C(=O)C1 (stereo unspecified) | -6.78% (inactive) | 
14 | CC(=O)N[C@H](CC(C)C)C(=O)O | -1.52% (inactive) | 
15 | CC(C)C1CCC(C(=O)NC(Cc2ccccc2)C(=O)O)CC1 (stereo unspecified) | -7.97% (inactive) | 
16 | CNC1C(OC2C(O[C@@H]3C(O)C(O)[C@@H](N=C(N)N)C(O)C3N=C(N)N)OC(C)[C@@]2(O)CO)OC(CO)C(O)C1O (stereo partly specified) | -3.34% (inactive) | 
17 | CC1C2CCC3C4CC=C5CC(N(C)C)CC[C@@]5(C)C4CC[C@@]32CN1C (stereo partly specified) | -13.3% (inactive) | 
18 | C[C@]12C=CC(=O)C=C1CCC1C2C(O)C[C@]2(C)C1CC[C@]2(O)C(=O)CO (stereo partly specified) | -8.07% (inactive) | 
19 | COc1c(O)cc(O)cc1O | -0.971% (inactive) | 
20 | Nc1ncnc2c1nc(Br)n2[C@H]1O[C@H]2COP(=O)(O)O[C@H]2[C@@H]1O | -2.2% (inactive) | 
21 | NCC1CCC(N)C(O[C@@H]2C(O)[C@H](O[C@H]3OC(CO)C(O)C(N)C3O)[C@@H](N)C[C@H]2N)O1 (stereo partly specified) | -6.85% (inactive) | 
22 | OCC1O[C@H](OC2C(CO)O[C@@](O)(CO)C2O)C(O)C(O)C1O (stereo partly specified) | -7.01% (inactive) | 
23 | CC1(C)OC2CO[C@]3(COS(N)(=O)=O)OC(C)(C)OC3C2O1 (stereo partly specified) | 2.8% (inactive) | 
24 | Cc1cc(O)c(C=O)c2c1C(=O)Oc1c(C)c(O)c3c(c1O2)C(O)OC3=O (stereo unspecified) |  | 39.8 µM (active)
25 | CN(C)CCCOC1C(C(O)CO)OC2OC(C)(C)O[C@@H]21 (stereo partly specified) | -6.5% (inactive) | 
26 | COc1cc(C2c3cc4c(cc3C(O[C@@H]3OC5COC(c6cccs6)OC5C(O)C3O)C3COC(=O)C23)OCO4)cc(OC)c1O (stereo partly specified) | -5.57% (inactive) | 

biological target: DNA dC->dU-editing enzyme APOBEC-3G (Homo sapiens) (UniProt Q9HC16); test: qHTS for inhibitors of Vif-A3G interactions: Validation (AID 588379); conditions: Vif-A3G protein interaction assay; series mostly up to 46.1 µM; activity change, negative = inhibition: at the top concentration; also: 0% is about no effect
How it was run: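 HeLa cells stably expressing Vif and A3G-eYFP, 700 cells/well, incubated overnight at 37 deg C, then exposed to compound overnight at 37 deg C. Inhibition of Vif-mediated degradation read as increased yellow fluorescence (Ex 488/Em 500-530) by laser-scanning cytometry.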

DNA dC->dU-editing enzyme APOBEC-3G (Homo sapiens), sequence (Q9HC16 whole entry, looked up): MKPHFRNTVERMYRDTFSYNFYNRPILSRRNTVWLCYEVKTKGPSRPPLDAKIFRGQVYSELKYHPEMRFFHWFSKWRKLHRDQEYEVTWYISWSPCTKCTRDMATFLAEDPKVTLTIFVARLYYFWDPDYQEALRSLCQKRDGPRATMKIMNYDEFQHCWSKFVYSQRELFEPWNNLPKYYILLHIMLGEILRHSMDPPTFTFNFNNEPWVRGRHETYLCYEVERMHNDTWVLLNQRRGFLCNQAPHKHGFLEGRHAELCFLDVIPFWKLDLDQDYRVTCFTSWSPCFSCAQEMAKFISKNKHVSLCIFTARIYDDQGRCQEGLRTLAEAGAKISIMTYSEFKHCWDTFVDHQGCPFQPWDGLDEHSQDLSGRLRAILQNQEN

Row | Structure (SMILES) | activity change, negative = inhibition
27 | C/C(=C\CNc1ncnc2nc[nH]c12)CO | -1.2% (inactive)
28 | C[C@]1(c2ccccc2)OC(C(=O)O)=CC1=O | -0.246% (inactive)
29 | CC/C=C\C[C@H]1C(=O)CC[C@@H]1CC(=O)O | -0.913% (inactive)
30 | Nc1ncnc2c1nc(Br)n2[C@H]1O[C@H]2COP(=O)(O)O[C@H]2[C@@H]1O | -0.103% (inactive)

biological target: Luciferin 4-monooxygenase (Photinus pyralis) (UniProt P08659); test: Biochemical firefly luciferase enzyme assay for NPC (AID 624030);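 also: purified P. pyralis luciferase at 10 nM with luciferin and ATP substrate; 0% = DMSO and -100% = full luciferase inhibition by PTC124 control; nearly all actives have a fitted effect of over 70% in size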; conditions: purified P. pyralis luciferase, luminescence, 5 min; series mostly up to 24.9 µM; activity change, negative = inhibition: at the top concentration
How it was run: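 Counter-screen for direct inhibition of the luciferase enzyme by approved-drug library compounds, run at 10 nM enzyme in 50 mM Tris acetate (final). Luminescence was read within 5 min of enzyme-buffer addition and normalized to PTC124 versus DMSO (0%).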

Luciferin 4-monooxygenase (Photinus pyralis), sequence (P08659 whole entry, looked up): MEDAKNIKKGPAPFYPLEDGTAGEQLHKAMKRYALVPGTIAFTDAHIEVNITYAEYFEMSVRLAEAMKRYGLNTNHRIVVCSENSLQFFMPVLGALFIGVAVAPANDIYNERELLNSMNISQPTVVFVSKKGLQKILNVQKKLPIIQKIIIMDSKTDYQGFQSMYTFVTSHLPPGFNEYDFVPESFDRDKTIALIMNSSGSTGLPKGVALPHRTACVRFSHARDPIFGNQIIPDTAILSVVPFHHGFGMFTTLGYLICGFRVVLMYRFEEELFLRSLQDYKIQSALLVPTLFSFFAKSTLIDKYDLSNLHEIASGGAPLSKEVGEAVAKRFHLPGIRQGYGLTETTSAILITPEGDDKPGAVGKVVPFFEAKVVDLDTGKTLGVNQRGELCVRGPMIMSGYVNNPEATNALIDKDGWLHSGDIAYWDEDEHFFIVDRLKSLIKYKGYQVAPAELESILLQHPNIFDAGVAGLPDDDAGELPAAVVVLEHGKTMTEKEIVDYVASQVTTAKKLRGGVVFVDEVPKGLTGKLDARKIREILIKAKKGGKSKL

Row | Structure (SMILES) | activity change, negative = inhibition
31 | CCC(C)C(=O)OC1CCC=C2C=CC(C)C(CCC3CC(O)CC(=O)O3)[C@@H]21 (stereo partly specified) | -0.601% [at 58.6 µM] (inactive)
32 | C[C@]1(c2ccccc2)OC(C(=O)O)=CC1=O | 0.798% [at 58.6 µM] (inactive)
33 | OCC1OC([S-])[C@H](O)C(O)C1O.[Au+] (stereo partly specified) | -16.2% [at 58.6 µM] (inactive)
34 | COC(=O)N/N=C/C1=C[N+](=O)c2ccccc2[N+]1=O | -0.828% [at 58.6 µM] (inactive)
35 | CN1CC(=O)N=C1N | 2.56% [at 58.6 µM] (inactive)
36 | CNC1CC(N)[C@H](O)[C@@H](O[C@@H]2OC(CO)C3OC4(OC(C(N)CO)C(O)C(O)C4O)O[C@@H]3[C@H]2O)C1O (stereo partly specified) | 0.0872% [at 58.6 µM] (inactive)
37 | CC(=O)N[C@@H]1C(O)OC(CO)C(O)C1O (stereo partly specified) | 2.55% [at 58.6 µM] (inactive)
38 | CCC(CCC(C)C1CCC2C3CC=C4CC(O)CC[C@@]4(C)C3CC[C@@]12C)C(C)C (stereo partly specified) | 1.71% [at 58.6 µM] (inactive)
39 | O=C1OC(CO)C(O)C(O)C1O (stereo unspecified) | -0.604% [at 58.6 µM] (inactive)
40 | COc1ccc(CC(N)C(=O)NC2C(CO)OC(n3cnc4c(N(C)C)ncnc43)C2O)cc1 (stereo unspecified) | 3.18% [at 58.6 µM] (inactive)
41 | CCCC(=O)O[C@]1(C(=O)CO)CCC2[C@@H]3CCC4=CC(=O)CC[C@]4(C)C3C(O)C[C@]21C (stereo partly specified) | 1.24% [at 58.6 µM] (inactive)
42 | COC(=O)C(Cc1ccccc1)NC(=O)C(N)CC(=O)O (stereo not drawn) (H-Asp-Phe-OMe; configuration not given here) | -0.544% [at 58.6 µM] (inactive)
43 | CC[C@@]12CCCN3CCc4c(n(c5ccccc45)[C@](O)(C(=O)OC)C1)C32 (stereo partly specified) | 2.24% [at 58.6 µM] (inactive)
44 | CC1(C)SC2C(N3C(=O)C(c4ccccc4)NC3(C)C)C(=O)N2C1C(=O)O (stereo unspecified) | 5.89% [at 58.6 µM] (inactive)
45 | CC1CCC(C(C)C)C(=O)C1 (stereo unspecified) | -21% [at 58.6 µM] (inactive)
46 | CC(=O)N[C@H](CC(C)C)C(=O)O | 3.35% [at 58.6 µM] (inactive)

Row | Structure (SMILES) | activity change, negative = inhibition
47 | CC(C)C1CCC(C(=O)NC(Cc2ccccc2)C(=O)O)CC1 (stereo unspecified) | -18.5% [at 58.6 µM] (inactive)
48 | COc1ccc2cc(C(C)CO)ccc2c1 (stereo unspecified) | -16.4% [at 58.6 µM] (inactive)
49 | COc1ccc2cc1Oc1ccc(cc1)CC1c3c(cc4c(c3Oc3cc5c(cc3OC)CCN(C)C5C2)OCO4)CCN1C (stereo unspecified) | 6% [at 58.6 µM] (inactive)
50 | CNC1C(OC2C(O[C@@H]3C(O)C(O)[C@@H](N=C(N)N)C(O)C3N=C(N)N)OC(C)[C@@]2(O)CO)OC(CO)C(O)C1O (stereo partly specified) | 1.81% [at 58.6 µM] (inactive)
51 | CC1C2CCC3C4CC=C5CC(N(C)C)CC[C@@]5(C)C4CC[C@@]32CN1C (stereo partly specified) | 7.71% [at 58.6 µM] (inactive)
52 | C[C@]12C=CC(=O)C=C1CCC1C2C(O)C[C@]2(C)C1CC[C@]2(O)C(=O)CO (stereo partly specified) | 0.838% [at 58.6 µM] (inactive)
53 | COc1ccc2c(c1)N(C[C@@H](C)CN(C)C)c1ccccc1S2 | 8.73% (inactive)
54 | CCOC(=O)C1=CC(OC(CC)CC)C(NC(C)=O)C(N)C1 (stereo unspecified) | 5.88% [at 58.6 µM] (inactive)
55 | CN(C)CCc1c[nH]c2ccc(CC3COC(=O)N3)cc12 (stereo unspecified) | 0.0807% [at 58.6 µM] (inactive)
56 | NCC1CCC(N)C(O[C@@H]2C(O)[C@H](O[C@H]3OC(CO)C(O)C(N)C3O)[C@@H](N)C[C@H]2N)O1 (stereo partly specified) | 5.24% [at 58.6 µM] (inactive)
57 | OCC1O[C@H](OC2C(CO)O[C@@](O)(CO)C2O)C(O)C(O)C1O (stereo partly specified) | 3.32% [at 58.6 µM] (inactive)
58 | CC1(C)OC2CO[C@]3(COS(N)(=O)=O)OC(C)(C)OC3C2O1 (stereo partly specified) | 1.34% [at 58.6 µM] (inactive)
59 | CC(=O)OC1CCC2C3CCc4cc(O)ccc4C3CCC12C (stereo unspecified) | 2.27% [at 58.6 µM] (inactive)
60 | CN(C)CCCOC1C(C(O)CO)OC2OC(C)(C)O[C@@H]21 (stereo partly specified) | -8.31% [at 58.6 µM] (inactive)
61 | COc1cc(C2c3cc4c(cc3C(O[C@@H]3OC5COC(c6cccs6)OC5C(O)C3O)C3COC(=O)C23)OCO4)cc(OC)c1O (stereo partly specified) | 14.2% [at 58.6 µM] (inactive)
